The list is not random: actives were taken first. Their share in the collection is about 11%.
G9a inh: G9a (human) methyltransferase inhibition | Q96KQ7 | G9a H3K9 monomethylation, AlphaScreen, 2 h | Potency, µM (titrated, usually from 102 µM), inactives show at the top dose activity, negative = inhibition, most hits filed as inhibitors | 350,000 tested, 8.8% active; also: potency is read from the fitted curve at half-maximal effect; % is scaled to controls: 0 for no effect and ±100 for the full control effect; nearly all actives have a fitted effect of over 75% in size
Target sequence (Q96KQ7 913-1193 limits assumed): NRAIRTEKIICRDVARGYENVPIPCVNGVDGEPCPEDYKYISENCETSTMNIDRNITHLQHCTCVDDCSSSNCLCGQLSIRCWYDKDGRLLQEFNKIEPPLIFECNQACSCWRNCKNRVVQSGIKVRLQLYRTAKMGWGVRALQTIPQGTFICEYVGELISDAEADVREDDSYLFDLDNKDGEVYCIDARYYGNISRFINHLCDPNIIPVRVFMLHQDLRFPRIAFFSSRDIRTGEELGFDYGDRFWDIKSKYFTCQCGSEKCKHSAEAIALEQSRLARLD
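Enzyme 20 nM + cpd, 15 min RT; add b-H3K9 pep 500 nM / SAM 20 uM; 2 h RT; anti-H3K9me1 Ab 0.5 ug/mL + SA donor / anti-rabbit acceptor beads 20 ug/mL each, 10 min; AlphaScreen read.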
BAZ2B inh: blocks human BAZ2B; 360,000 tested, 4.4% active; Potency, µM (highest dose often 114 µM), for inactives: at the top dose activity change, negative = inhibition, usual class: inhibitors; AlphaScreen BAZ2B-H3K14Ac peptide displacement; AID 504333; also: potency is read from the fitted curve at half-maximal effect; % is scaled to controls: 0 for no effect and ±100 for the full control effect; nearly all actives have a fitted effect of over 60% in size
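In this displacement format the biotinylated H3(5-23) peptide acetylated at Lys14 serves as ligand at 50 nM, with BAZ2B at 50 nM in PBS pH 7.4 containing 0.01% Tween-20. Donor and acceptor beads are 10 ug/mL final.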
L3MBTL1 inh: inhibitors of human L3MBTL1; 230,000 tested, 0.66% active; AlphaScreen L3MBTL1–H3K9me1 peptide binding; AID 485360; Potency, µM (doses to about 57.1 µM), for inactives: top-dose activity, negative = inhibition, actives largely listed as inhibitors; Q9Y468; also: potency is read from the fitted curve at half-maximal effect; % is scaled to controls: 0 for no effect and ±100 for the full control effect; nearly all actives have a fitted effect of over 60% in size
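L3MBTL1 (50 nM) pre-complexed 30 min with biotinylated H3(1-15)K9me1 peptide (75 nM), then compounds added for 30 min at room temperature; AlphaScreen streptavidin donor/nickel chelate acceptor beads (10 ug/mL final) read after 30 min dark incubation.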
HP1b chromo inh: HP1-beta chromodomain-methylated histone interaction inhibition; P83916; AID 540317; 390,000 tested, 0.56% active; Potency, µM (titrated, usually from 114 µM), without a hit: at the highest dose activity change, negative = inhibition, actives largely listed as inhibitors; AlphaScreen HP1-beta / biotin-H3K9me3 peptide binding; also: potency is read from the fitted curve at half-maximal effect; nearly all actives have a fitted effect of over 70% in size
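AlphaScreen: HP1-beta (50 nM) preformed 30 min with biotin-H3(1-18)K9me3 peptide (50 nM) in PBS pH 7.4, 0.01% Tween-20. Compound added for 30 min at RT, then streptavidin donor/nickel chelate acceptor beads (10 ug/mL) for 30 min.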
JMJD2A Tudor: JMJD2A Tudor domain (human) inhibition; O75164; AlphaScreen JMJD2A-Tudor / H3K4me3 peptide binding; Potency, µM (doses to about 114 µM), for inactives: at the top dose activity change, negative = inhibition, hits mostly inhibitors; 390,000 tested, 4.4% active; AID 504339; also: potency is read from the fitted curve at half-maximal effect; % is scaled to controls: 0 for no effect and ±100 for the full control effect; nearly all actives have a fitted effect of over 50% in size
PI5P4K alpha inh: inhibitors of human PI5P4K alpha | P48426 | PI5P4Kalpha enzyme, ADP-Glo luminescence, 60 min; hits give low values | max response, % | 330,000 tested, 1.2% active; active = max response of -50% or lower; inconclusive = between -30% and -50%; inactive = -30% or higher; also: value at the top dose of about 77 µM; % is scaled to controls: 0 for no effect and ±100 for the full control effect
Target sequence (P48426 whole entry, looked up): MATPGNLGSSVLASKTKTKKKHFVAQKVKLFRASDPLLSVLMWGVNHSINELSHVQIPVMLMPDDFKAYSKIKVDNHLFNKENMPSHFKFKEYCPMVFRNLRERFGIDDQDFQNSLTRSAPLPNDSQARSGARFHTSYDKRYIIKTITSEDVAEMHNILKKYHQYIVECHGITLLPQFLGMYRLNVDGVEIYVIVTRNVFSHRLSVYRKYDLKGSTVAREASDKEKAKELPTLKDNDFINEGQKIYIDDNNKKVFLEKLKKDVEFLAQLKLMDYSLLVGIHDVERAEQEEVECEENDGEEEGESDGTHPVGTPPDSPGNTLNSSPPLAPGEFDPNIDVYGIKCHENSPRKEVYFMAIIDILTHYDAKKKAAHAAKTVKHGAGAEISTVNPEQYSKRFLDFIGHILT
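PI5P4Kalpha ADP-Glo assay; 5 microM ATP final; 60 min RT reaction; HEPES pH 7.4/EGTA/CHAPS, 5% DMSO; controls lacking substrate or enzyme; luminescent end-point.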
* = called active by the depositor; ? = inconclusive; . = no result shown; [ ] = dose if it differs, or a comment. Unless noted, calls follow the shape of the dose curve; as a rule, active = well fitted inhibition curve with a large enough effect; inconclusive = small, poorly fitted or top-dose-only effect; inactive = no such curve, though single readings can be large or run the other way.

SMILES | G9a inh | BAZ2B inh | L3MBTL1 inh | HP1b chromo inh | JMJD2A Tudor | PI5P4K alpha inh
COc1ccc(S(=O)(=O)N2CCC(n3c(C(F)(F)F)nc4cccnc43)CC2)cc1OC | -4.0%[59 µM] | -11.2% | . | 26.4% | -23.4% | .
Cc1ccc(N2CCn3c2nc2c3c(=O)n(Cc3cccc(Cl)c3)c(=O)n2C)cc1C | -4.6%[59 µM] | -1.1% | . | 15.1% | -20.4% | .
Cc1c(C(=O)Nc2c(F)cccc2F)sc2ncn(Cc3ccccc3F)c(=O)c12 | -6.1%[59 µM] | -2.4% | . | -10.4% | -15.7% | .
CCc1ccc(C(=O)c2cn(CC(=O)NCCc3ccccc3)c3nc(C)ccc3c2=O)cc1 | 7.1%[59 µM] | -0.9% | . | 10.5% | -29.2% | .
CSCCC(NC(=O)c1cc(C)oc1C)C(=O)O (stereo not given) | 31.6µM* | 3.0% | . | 35.7% | 6.3% | -3.7
CC(Sc1nc(-c2ccccc2)c(C#N)c(=O)[nH]1)C(=O)Nc1ccc(F)cc1 (stereo not given) | -21.7%[59 µM] | -14.3% | . | 19.8% | -26.5% | .
COn1c(=O)c(=O)n(O)c2ccccc21 | -1.0%[59 µM] | ? | 14.3% | -5.3% | 79.4µM* | -10.8
Cc1cc([N+](=O)[O-])ccc1NCc1ccccc1 | . | -9.9% | -1.6% | 14.7% | -25.0% | .
CC1=C(C(=O)OCc2ccccc2)C(c2ccc(Br)cc2)NC(=O)N1CCCC(=O)O (stereo not given) | -50.2% | -38.3% | -3.4% | 45.8% | -7.1% | -79.9*
Cn1c(=O)c2c(n3c4ccccc4nc13)NC(=O)CC2c1ccccc1F (stereo not given) | -19.4%[59 µM] | -11.3% | . | 52.9% | -4.9% | .
CN(C(=O)/C=C/c1ccco1)c1ccccc1C(=O)O | 25.1µM* | ? | . | 60.1% | -10.8% | 2.0
Cc1ccc(Nc2nc(NCc3ccco3)nc3nccnc23)cc1C | . | . | . | 10.3%[57 µM] | 11.5%[57.1 µM] | .
COCCNC(=S)N1CCN(c2nc(-c3ccc(F)cc3)cs2)CC1 | 50.1µM* | ? | -11.0% | 1.1% | -35.2% | 1.2
CC1c2cc3c(cc2CCN1CC(=O)Nc1ccc(S(=O)(=O)N2CCCC2)cc1)OCCCO3 (stereo not given) | 70.8µM* | ? | . | 11.8% | -17.3% | -2.7
O=S(=O)(CCc1ccncc1)Cc1ccc2c3c(cccc13)CC2 | 50.1µM* | -3.3% | . | 24.9% | -4.2% | -10.5
COc1ccccc1NC(=O)c1cccc(S(=O)(=O)N2CCCCCC2)c1 | -7.5%[59 µM] | 9.8% | . | 39.1% | 9.2% | .
CCOc1ccc(NC(=O)Cn2ccn3nc(-c4ccc(OC)c(OC)c4)cc3c2=O)cc1 | 5.8%[59 µM] | -7.6% | . | 21.1% | -5.3% | .
COc1ccc(/C(C)=N/Nc2ccccc2Cl)c(O)c1 | 1µM* | ? | -14.6% | -18.3% | ? | 0.1
Oc1c(C(Nc2cccc(C(F)(F)F)c2)c2cccnc2)ccc2cccnc12 (stereo not given) | 8.91µM* | 20µM* | ? | ? | 56.2µM* | -12.8
CCOc1ccccc1Nc1nc(-c2sc(NC(=O)c3cccc(Cl)c3)nc2C)cs1 | 39.8µM* | ? | -4.2% | ? | ? | ?
COc1ccc(O)c(/C=C2/SC(=S)N(Cc3ccccc3)C2=O)c1 | 4.47µM* | 31.6µM* | . | ? | 39.8µM* | -8.7
O=C(COC(=O)CCc1nc2ccccc2c(=O)[nH]1)NC(c1ccccc1)c1ccccc1 | -40.4%[59 µM] | 4.6% | . | 16.3% | -15.4% | -9.9
CCOC(=O)N1CCC(Nc2c(-c3ccccc3)c(=O)c2=O)CC1 | 56.2µM* | -13.7% | . | 14.4% | -17.7% | -4.6
Cc1ccsc1/C=N/n1c(-c2cc(-c3ccccc3)n[nH]2)n[nH]c1=S | 2.51µM* | -12.5% | -10.6% | -3.1% | ? | -17.3
CC(C)c1ccc(NC(=O)C2(C)Cc3ccccc3C(=O)O2)cc1 (stereo not given) | 5.5%[59 µM] | 8.2% | . | 32.8% | 3.0% | .
SMILES | G9a inh | BAZ2B inh | L3MBTL1 inh | HP1b chromo inh | JMJD2A Tudor | PI5P4K alpha inh
O=C1c2ccc(-c3ccc(F)cc3OCc3ccccc3)cc2S(=O)(=O)c2cccc(C(=O)N3CCN(c4ncc(Br)cn4)CC3)c21 | . | . | -0.8% | 5.8% | ? | -9.3
COc1cccc(C=NNC(=O)c2ccncc2)c1O | . | . | . | 15.0% | 56.2µM* | 9.9
Cc1ccc(C2CC(=O)Oc3cc(C)c(Cl)cc32)cc1 (stereo not given) | 48.8% | . | . | . | . | .
CC1CCCC(C)N1C(=O)COC(=O)/C=C/c1ccc(Br)o1 (stereo not given) | . | . | ? | ? | 20µM* | ?
Cc1ccc(-c2nc3ccccn3c2Nc2ccccc2)o1 | 50.1µM* | -31.1% | -9.5% | 11.8% | -8.4% | 2.3
Cc1cc(C)n2c(SCC(=O)Nc3ccc(F)cc3F)nnc2n1 | ? | -12.6% | -0.3% | -4.8% | 89.1µM* | -5.5
Cc1ccc(-n2cnnn2)cc1S(N)(=O)=O | -14.0%[59 µM] | -5.5% | . | 6.5% | -26.5% | .
Cc1nnc(N2CCN(c3ccc(Cl)cc3)CC2)c2c1nnn2Cc1ccc(F)cc1 | 9.8%[59 µM] | -18.4% | . | 57.0% | -13.5% | .
CCN(CC)S(=O)(=O)c1ccc(C(=O)NCCSc2c(-c3ccc(OC)cc3)[nH]c3ccccc23)cc1 | -34.3%[59 µM] | -9.2% | . | 13.0% | -24.9% | .
COc1ccc(CN(CCc2ccccc2)Cc2ccccc2)cc1OC | ? | 79.4µM* | 63.2% | ? | 10µM* | 20.7
CSc1ccccc1NC(=O)Nc1cccc2ccccc12 | 79.4µM* | 18.3% | . | 26.1% | 2.7% | -0.3
CN1C(=O)/C(=C\c2cc(N=Nc3ccccc3)ccc2O)SC1=S | 8.91µM* | 3.55µM* | -20.1% | -65.4% | 39.8µM* | -29.0
CCc1ccc(C2/C=C\CNC(c3ccccc3)C(=O)N2Cc2ccc(C)cc2)cc1 (stereo not given) | . | . | . | 38.3% | -20.0% | .
COc1ccc([C@H]2[C@H](C(=O)OC(C)(C)C)N3N=Cc4ccccc4C3C23C(=O)c2ccccc2C3=O)cc1OC (stereo not given in full) | ? | 17.8µM* | -19.0% | -21.6% | ? | -7.1
CC1(C)CC(=O)C(Sc2ccccc2[N+](=O)[O-])=C(O)C1 | 50.1µM* | ? | 3.5% | 25.6% | -22.8% | -1.1
CCCCN(CC)C(=O)CCn1c(=O)c2cccn2c2cccnc21 | 5.6%[59 µM] | -21.4% | . | 18.6% | -8.4% | .
COc1ccc(NC(=O)N2CCc3c(sc4c3CCCC4)C2c2ccccc2OC)cc1 (stereo not given) | ? | -38.9% | . | 0.7% | -29.7% | .
Cc1ccc(C(=O)Nc2ccc(C(=O)N/N=C/c3ccccn3)cc2)cc1 | -45.9% | 20.1% | . | 58.6% | -14.5% | 3.2
Cc1cc(NC(=O)c2ccccc2)sc1C | 15.8µM* | ? | . | 14.5% | -13.0%[11.4 µM] | -4.0
COc1cccc(CN2CCN(Cc3cccc(Oc4ccccc4)c3)CC2)c1OC | 3.98µM* | 17.8µM* | . | ? | 7.08µM* | 2.9
O=C(CCCOc1ccccc1)N1CCCCC1 | -6.3% | 3.7% | . | 19.2% | -15.7%[57.1 µM] | 7.6
CCN(CC)C(=N)/C(C#N)=N/Nc1ccccc1 | . | -14.9% | -2.7% | ? | 79.4µM* | -4.4
O=C(Cn1ncc(Cl)c(Cl)c1=O)N1CCN(Cc2ccccc2)CC1 | 56.2µM* | -13.7% | -27.1% | 34.7% | -3.8% | -7.5
